Only some compounds are listed: those with a hit (about 7.3% of all), similar ones and a draw of the others.
ELG1 genotox: induces genotoxicity in HEK293T cells with luciferase-tagged ELG1; AID 504466; Potency, µM (highest dose often 46 µM), inactives show at the top dose activity change, positive = activation, hits mostly activators; HEK293T ELG1-luciferase reporter, luminescence, 16 h; 330,000 tested, 1.3% active; note: % of control where 0% means no effect; nearly all actives have a fitted effect of over 60% in size
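16 hr compound incubation (37 °C, 5% CO2) of HEK293T cells carrying luciferase-tagged ELG1; luciferase then measured by ONE-Glo luminescence after 30 min at RT.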
Rab9 promoter act: activates the Rab9 promoter | Huh7 Rab9 promoter-luciferase reporter, luminescence, 24 h | Potency, µM (titrated, usually from 9.22 µM), without a hit: at the top dose activation, negative = inhibition, most hits filed as activators | 320,000 tested, 2.8% active | AID 485297; note: % of control where 0% means no effect; nearly all actives have a fitted effect of over 60% in size
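Stable Rab9-luc Huh7, 1500 cells/well, 2 h settle; cmpd in DMSO, 24 h, 37 °C/5% CO2; luciferase reagent 10 min RT; luminescence.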
KinaseGlo FLuc: counter-screen: inhibitors of Kinase-Glo firefly luciferase. AID 1379. Kinase-Glo luciferase, ATP luminescence, 8 min. 200,000 tested, 0.28% active. Potency, µM (top dose mostly 38.3 µM), inactives show at the highest dose activity change, negative = inhibition, usual class: inhibitors; note: % is set by controls: 0 for no effect and ±100 for the full control effect; nearly all actives have a fitted effect of over 60% in size
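Light output from Kinase-Glo luciferase with luciferin and 10 uM ATP in 50 mM imidazole pH 7.2, KCl, MgCl2, Tween 20, BSA; compound pin-delivered, 8-min ambient incubation, then luminescence read.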
NPC1 promoter act: activators of NPC1 promoter; Potency, µM (series often up to 9.22 µM), inactives show at the highest dose activation, actives largely listed as activators; Huh7 NPC1 promoter luciferase reporter, 24 h; 320,000 tested, 2.4% active; note: % of control where 0% means no effect; nearly all actives have a fitted effect of over 60% in size
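Compounds in DMSO were transferred onto Huh7 NPC1-luciferase reporter cells pre-incubated 2 h; after 24 h at 37 °C, Amplite reagent was dispensed and luminescence recorded 10 min later.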
SMN2 splice up: increases expression of the SMN2 splice variant; AID 1458; Potency, µM (top dose mostly 46.1 µM), for inactives: top-dose activity change, positive = activation, most hits filed as activators; 210,000 tested, 2.8% active; HEK293 SMN2-luciferase splicing reporter, luminescence, 30-36 h; note: % of control where 0% means no effect; nearly all actives have a fitted effect of over 55% in size
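qHTS luciferase splicing reporter: luminescence rises when SMN2 exon 7 is included in transfected HEK293 cells. Compound exposure lasted 30-36 h at 37C, with 4.5 mM final sodium butyrate as control, followed by a ONE-Glo read.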
FLuc counter: firefly luciferase modulation, counter-screen for miR-21 project; P08659; Potency, µM (top dose mostly 57.5 µM), inactives show at the highest dose activity change, negative = inhibition, most hits filed as inhibitors; purified FLuc, Km substrates, luminescence inhibition; 360,000 tested, 6.9% active; AID 588342;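 note: plate controls were vehicle for no effect and reference inhibitor for full effect; nearly all actives have a fitted effect of over 55% in size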
Target sequence (P08659 whole entry, looked up): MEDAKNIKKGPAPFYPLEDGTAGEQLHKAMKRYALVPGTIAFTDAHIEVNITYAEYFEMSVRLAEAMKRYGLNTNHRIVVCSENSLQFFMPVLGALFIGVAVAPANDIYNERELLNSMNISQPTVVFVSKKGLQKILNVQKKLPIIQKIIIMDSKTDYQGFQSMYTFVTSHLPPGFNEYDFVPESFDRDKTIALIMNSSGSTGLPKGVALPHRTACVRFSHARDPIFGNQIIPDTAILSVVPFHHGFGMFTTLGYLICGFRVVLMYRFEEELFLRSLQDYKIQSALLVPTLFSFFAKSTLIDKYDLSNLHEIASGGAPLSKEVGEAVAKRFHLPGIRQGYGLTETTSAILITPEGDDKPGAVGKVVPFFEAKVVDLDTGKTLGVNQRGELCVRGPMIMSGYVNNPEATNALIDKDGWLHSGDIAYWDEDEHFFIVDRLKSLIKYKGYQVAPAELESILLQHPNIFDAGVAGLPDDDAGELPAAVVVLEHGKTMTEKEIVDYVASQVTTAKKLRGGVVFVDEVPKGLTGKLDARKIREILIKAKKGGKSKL
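Purified P. pyralis luciferase, 10 nM final, with Km-level 10 uM D-luciferin and 10 uM ATP in 50 mM Tris acetate pH 7.5, 10 mM Mg acetate, 0.01% Tween-20, 0.05% BSA; 6-point qHTS titration about 60 µM downward; luminescence read.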
* marks the source's active call; other numbers are inactive results; [ ] = dose if it differs, or a comment. Calls come from the whole dose curve; as a rule, active = well fitted curve in the direction sought with a large enough effect; inconclusive = small, poorly fitted or top-dose-only effect, or another doubt; inactive = no such curve, though single readings can be large; an effect the other way counts as inactive or inconclusive. Potency is the fitted concentration of half-maximal effect.

How did Cc1cc(Br)c2c(c1)/C(=C/C(=O)c1cccs1)C(=O)N2 do in these assays?
ELG1 genotox: 5%; Rab9 promoter act: -14%; KinaseGlo FLuc: 1%; NPC1 promoter act: -9%; SMN2 splice up: 3%; FLuc counter: -18%

Results for CCN(c1ncnc2c1cnn2-c1cc(Cl)ccc1C)C1CCCCC1 ?
FLuc counter: -2%

How did Cc1cc(C)c(S(=O)(=O)NCC(c2ccco2)N2CCOCC2)c(C)c1 (stereo unspecified) do in these assays?
FLuc counter: 4%

How did COc1ccc(OC)c(NC(=O)c2cc3ccccc3o2)c1 do in these assays?
ELG1 genotox: inconclusive; Rab9 promoter act: 0%; KinaseGlo FLuc: 0%; NPC1 promoter act: 15%; FLuc counter: -15%

How did COc1ccc(CN2C(=O)c3ccccc3C(/C=N\OCc3ccc(C)cc3)C2=O)cc1 (stereo unspecified) do in these assays?
ELG1 genotox: -7%; Rab9 promoter act: 3%; KinaseGlo FLuc: -2%; NPC1 promoter act: 5%; SMN2 splice up: -19%; FLuc counter: 17µM*

What do the screens show for `O=C(Nc1ccccc1C(=O)N/N=C/c1ccc(O)cc1)c1ccccc1`?
ELG1 genotox: 15%; Rab9 promoter act: inconclusive; NPC1 promoter act: inconclusive; FLuc counter: 0.15µM*

Results for Brc1ccccc1OCCCCn1cnc2ccccc21 ?
ELG1 genotox: inconclusive; Rab9 promoter act: -1%; KinaseGlo FLuc: 1%; NPC1 promoter act: -4%; SMN2 splice up: -46%; FLuc counter: 11µM*

Results for CCc1ccccc1NC1=NCC(=O)N1Cc1ccc(OC)cc1 ?
ELG1 genotox: 3%; Rab9 promoter act: 9%; NPC1 promoter act: -2%; FLuc counter: 1%

How did CN(C)c1ccc(/C=C2\SC(N3CCCCC3)=NC2=O)cc1 do in these assays?
ELG1 genotox: inconclusive; Rab9 promoter act: 20%; NPC1 promoter act: inconclusive; FLuc counter: 0.54µM*

What do the screens show for `Cc1cc(C(=O)COC(=O)c2ccncc2)c(C)n1Cc1ccco1`?
ELG1 genotox: 3%; Rab9 promoter act: inconclusive; KinaseGlo FLuc: -8%; NPC1 promoter act: -12%; SMN2 splice up: 6%; FLuc counter: 0.85µM*

What do the screens show for `Cc1nc2ccccc2c(=O)n1/N=C/c1ccc(O)c(O)c1O`?
ELG1 genotox: -3%; Rab9 promoter act: -2%; NPC1 promoter act: 2%; FLuc counter: inconclusive

What do the screens show for `O=C(Nc1cccc2ccccc12)c1ccc(OC(=S)N2CCOCC2)cc1`?
ELG1 genotox: -5%; Rab9 promoter act: 2%; KinaseGlo FLuc: 1%; NPC1 promoter act: 0%; SMN2 splice up: 24%; FLuc counter: 11µM*

How did O=C(O)c1ccc2ncsc2c1 do in these assays?
ELG1 genotox: 14%; Rab9 promoter act: 3.5µM*; NPC1 promoter act: inconclusive; FLuc counter: inconclusive

How did CN1CCN(NC(=O)c2cn(-c3ccccc3)nc2-c2cccs2)CC1 do in these assays?
ELG1 genotox: 2%; Rab9 promoter act: 3%; KinaseGlo FLuc: 3%; NPC1 promoter act: 0%; SMN2 splice up: -6%; FLuc counter: inconclusive

How did CCC(=O)Nc1ccc(-c2nc3ccccc3c(=O)o2)cc1 do in these assays?
ELG1 genotox: -11%; Rab9 promoter act: 4%; KinaseGlo FLuc: -15%; NPC1 promoter act: -1%; SMN2 splice up: -5%; FLuc counter: 1.3µM*

Results for COc1ccc(-c2nc(-c3ccc(Br)o3)no2)cc1 ?
ELG1 genotox: 1.2µM*; Rab9 promoter act: 0.45µM*; KinaseGlo FLuc: -6%; NPC1 promoter act: 0.63µM*; SMN2 splice up: 10µM*; FLuc counter: 0.95µM*

How did O=C(N/N=C\c1ccc2c(c1)OCO2)c1ccco1 do in these assays?
ELG1 genotox: 15µM*; Rab9 promoter act: 1.8µM*; NPC1 promoter act: 3.2µM*; FLuc counter: 8.5µM*

Results for Cc1ccc(C)c(Cn2c(SCC(=O)N(C)Cc3ccccc3)nc3ccccc32)c1 ?
FLuc counter: 5%

How did CC(C)(C)c1cc(Br)c(O)c(CN(Cc2cc(C(C)(C)C)cc(Br)c2O)C2CCCCC2)c1 do in these assays?
KinaseGlo FLuc: -5%[7.66 µM]; SMN2 splice up: -13%[9.22 µM]

How did CC(C)=C[C@H]1[C@@H](COC(=O)c2cc3c(cc2Cl)OCO3)C1(C)C do in these assays?
KinaseGlo FLuc: -7%[7.66 µM]; SMN2 splice up: -5%[9.22 µM]

How did CC(C)(C)c1cc(NCCCn2ccnc2)n2ncc(-c3ccc(Cl)cc3)c2n1 do in these assays?
ELG1 genotox: -4%; Rab9 promoter act: 29%; KinaseGlo FLuc: -1%; NPC1 promoter act: 22%; SMN2 splice up: 6%; FLuc counter: 27µM*

Results for COc1cccc(C(=O)OCC(=O)c2c[nH]c3ccccc23)c1OC ?
ELG1 genotox: 15%; Rab9 promoter act: inconclusive; NPC1 promoter act: 19%; FLuc counter: 9.5µM*

How did Cc1cc(C)cc(NC(=O)c2cc(C)n(Cc3cccs3)c2C)c1 do in these assays?
ELG1 genotox: inconclusive; Rab9 promoter act: 0.71µM*; NPC1 promoter act: 1.1µM*; FLuc counter: 0.34µM*

How did O=C(O/N=C1/CCCc2occc21)c1ccc(Cl)cc1Cl do in these assays?
ELG1 genotox: 3%; Rab9 promoter act: -4%; NPC1 promoter act: -3%; FLuc counter: 5.4µM*

What do the screens show for `COc1ccc(/C=N/Nc2ncc(-c3ccccc3)cn2)c(OC)c1`?
ELG1 genotox: 5%; Rab9 promoter act: 1%; KinaseGlo FLuc: -1%; NPC1 promoter act: -3%; SMN2 splice up: -25%; FLuc counter: -3%

What do the screens show for `O=C(Nc1ccc(Br)cn1)c1cccc(-c2cc3ccccc3oc2=O)c1`?
ELG1 genotox: inconclusive; Rab9 promoter act: 4µM*; KinaseGlo FLuc: -1%; NPC1 promoter act: 1.8µM*; SMN2 splice up: 11µM*; FLuc counter: 12µM*

How did CCOc1ccc(C(=O)Nc2nnc(NC(=S)Nc3ccccc3)s2)cc1 do in these assays?
ELG1 genotox: 6%; Rab9 promoter act: 4%; KinaseGlo FLuc: 0%; NPC1 promoter act: 15%; SMN2 splice up: 14%; FLuc counter: inconclusive

How did O=C(COc1ccc(-c2ccccc2)cc1)Nc1cccnc1 do in these assays?
ELG1 genotox: 17%; Rab9 promoter act: -3%; NPC1 promoter act: -12%; FLuc counter: 5.4µM*

Results for COc1ccc(/C=C/c2nnc(NC(=O)c3ccco3)s2)cc1 ?
ELG1 genotox: 7%; Rab9 promoter act: -2%; NPC1 promoter act: -8%; FLuc counter: 2.7µM*

How did CC(=O)c1cccc(Nc2nc(=O)c3cccnc3s2)c1 do in these assays?
ELG1 genotox: inconclusive; Rab9 promoter act: 1%; KinaseGlo FLuc: 9%; NPC1 promoter act: 2%; SMN2 splice up: -7%; FLuc counter: inconclusive

What do the screens show for `CC(=O)Nc1ccccc1OCc1cc(=O)n2c3c(sc2n1)CCCC3`?
SMN2 splice up: -3%; FLuc counter: 0%

Results for Cn1nnc(NC(=O)c2ccccc2F)n1 ?
ELG1 genotox: 2%; Rab9 promoter act: 1%; KinaseGlo FLuc: -3%; NPC1 promoter act: 7%; SMN2 splice up: -2%; FLuc counter: -2%

How did Cc1ccc(NC(=O)/C(C#N)=C/c2cccs2)c(C)c1 do in these assays?
ELG1 genotox: inconclusive; Rab9 promoter act: 3.5µM*; KinaseGlo FLuc: 4%; NPC1 promoter act: 2µM*; SMN2 splice up: 13µM*; FLuc counter: -15%

Source: PubChem
